Test results taken from the supplement of paper PMC11417369.
± gives the standard deviation of the averaged measurements. The full ranking holds about 25,000 sequences; the median of “ln(normalized median fluorescence intensity)” is about 8.9, and the highest 2% start at about 10. What follows is part of a selection rich in the highest values, with near analogues and random picks from the rest.

tested on: PfAP2-LT AP2 domain (GST-tagged); experiment: gcPBM binding intensity (ln(normalized median fluorescence intensity)); higher = stronger DNA binding
In short: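 Binding intensity is defined as the maximum Masliner-normalised natural-log median intensity across replicate spots for either probe orientation. It was measured on an Agilent 4 × 180k array of primer-extended double-stranded 36-bp intergenic genomic probes and negative controls, to which GST-tagged P. falciparum DNA-binding domains made in E. coli were applied for 1 h in 1× PBS with 1% milk, 0.2 mg/ml BSA, 0.5% salmon testes DNA and 0.03% Triton X-100. Detection was by Alexa488 anti-GST antibody and scanning at 488 nm.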

Sequence | gcPBM binding intensity (ln)
TATTTATTAAAACACACACACACACCGACAAAATAA [CACACA_site4293] | 9.97 ± 0.25
AGATCATAATATTATACACACATTATATATCTGTAA [CACACA_site4925] | 9.14 ± 0.26
AAAATTGGTGAAAATGAAAATATGATTATATGTATA [XGTACX_negctrl_site505] | 8.56 ± 0.53
AAATTATAATATAATACACACATAAAAAAAAAAAAA [CACACA_site7] | 8.93 ± 0.47
TTTGCCCAAAAAGGTACACACCACAATGTACATAAA [CACACA_site4599] | 8.85 ± 0.49
ACAACACATATTCATCGTACATGTATTAGGAAGACA [XGTACX_site1859] | 9.04 ± 0.42
AAGAAGCATAAATGTACACACATATTTATATATTAA [CACACA_site1332] | 9.01 ± 0.43
CATACACCCCAACACACACACACACCCATATATAAT [CACACA_site8097] | 10.3 ± 0.37
TTATAATATTCATAAGGTACAGTTTATATATGTTAT [XGTACX_site8442] | 8.68 ± 0.4
AAAAAAAATATATATGCACACACAAAAAAACAAATT [CACACA_site8349] | 9.48 ± 0.37
TACAAACAGACATATACACACAAAAAAAAAATAAAA [CACACA_site2562] | 9.16 ± 0.43
TAAATTTATGGACACACACACATATATATATATATA [CACACA_site4620] | 9.955 ± 0.021
TAGATACATACACGCACACACATATATAAATAAATA [CACACA_site6157] | 9.68 ± 0.35
TTGTATATATTAAATTGTACTTATTTTTTGTATATA [XGTACX_site3251] | 8.64 ± 0.54
TTTATTATCTTATTCACACACATATATAAATATGTA [CACACA_site7369] | 9.06 ± 0.42
AAAAAAATTTGGCATACACACACACCCCCACCCACA [CACACA_site8094] | 10.41 ± 0.05
AACAAATACGGACACACACACACACTAGAAAAAAAA [CACACA_site4442] | 9.82 ± 0.29
AACACAGATAAATTAACACACACACCCATATATATA [CACACA_site9310] | 9.85 ± 0.23
ATATAATGTGTAGGCCGTATTTACGTTTGGCAATCA [CACACA_negctrl_site1130] | 8.99 ± 0.56
ATGAAAAAAAAAAAAAAAAAAAAAAAAAAAAAAATA [CACACA_negctrl_site1083] | 8.37 ± 0.55
TTAACAAATAAACACACACACACACCCAAAAAAAAA [CACACA_site8068] | 10.3 ± 0.2
TATTAATTTATATCAACACACAAAATCAATATACTT [CACACA_site1757] | 8.7 ± 0.42
TTATTGCGCACAATTTGTACATATATATATATAGAA [XGTACX_site7573] | 8.84 ± 0.4

Sequence | gcPBM binding intensity (ln)
AGGATACACGGACACACACACATATATATATATATA [CACACA_site4654] | 10.43 ± 0.078
ATATTCTGATTTTAGATGCACTTCGTTAACAAAATA [GTGCAC_site9958] | 8.49 ± 0.35
AACATATACACGAACACACACACATATATATATATA [CACACA_site502] | 10.3 ± 0.26
TTTATTAAACTTGACACACACACACCCACATATATA [CACACA_site760] | 9.8 ± 0.28
TTTTCTATATAGTGTTGTACATTATTGTGTAAAAAT [XGTACX_site3223] | 8.7 ± 0.46
AAAACAAAAGAATTCACACATATATATATATATATA [CACACA_site4777] | 10.1 ± 0.16
ATATAAGTATAATTATGTACTTATACTTATATAAAT [XGTACX_site5585] | 8.62 ± 0.41
CGCCCACAGATATATACACACATATATAAATAAATA [CACACA_site6877] | 9.04 ± 0.33
AAGGTATTTATAACTACACACTTATTTATAACCTAA [CACACA_site6194] | 8.7 ± 0.43
GCTAAAAGTATATGCACACACATATAGATGCACATA [CACACA_site6868] | 9.34 ± 0.33
ATACCTTCTTTTATGTTTAATTAATATACTTTTTAT [CACACA_negctrl_site1557] | 8.96 ± 0.55
TATACAGATATATATACACACATATATATAAATACA [CACACA_site4383] | 9.24 ± 0.39
TTTATATTGATATATACACACATATACATCCTATTT [CACACA_site7442] | 9.11 ± 0.42
AAGCAAACATATTAATGTACACACACCCACACACAA [XGTACX_site5806] | 9.95 ± 0.46
AAGAACAGAACGTACACACACATATTTATATTTATA [CACACA_site7594] | 9.55 ± 0.3
CGCATACACCAACACACACACACATATATATATATA [CACACA_site635] | 9.96 ± 0.48
TTGGCATACAGACACACACACACACGCCCACATATA [CACACA_site6425] | 10.1 ± 0.38
CACCCACACCAACACACACACATATATAATATATAT [CACACA_site595] | 9.88 ± 0.33
AGAAAAAAAAAAAAAAAACACACGGTACATTCAAAG [CACACA_site2] | 8.84 ± 0.43
ATAAATAAATACTAGGCACACACACCGATATATATA [CACACA_site8649] | 9.76 ± 0.22
ATATTAAGGTTTATATTTTAACTTATTATTTTATTC [CACACA_negctrl_site795] | 8.7 ± 0.49
TCATAGTATGGACACACACACACACCCATATATATA [CACACA_site5033] | 10 ± 0.25
